# Results from PubChem BioAssay (NCI).
# About 83,000 compounds went through this panel and 20% of them were active in at least one assay; those are over-represented in the sample as a whole.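 Activity criterion: percent growth below 10, measured after cells in 96-well plates were exposed to a single compound concentration for 48 hours.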 Values without a mark were called inactive. Calls of active or inactive are those of the source.
# System: HL-60(TB) leukemia
# Assay: NCI-60 one-dose screen, 48 h (100 = growth as untreated, 0 = no growth, -100 = all killed)
# Conditions: 10 µM unless noted
row,SMILES,growth
1,Cc1cnc(N)s1,97.7%
2,CCCCCCCCn1ccc2cc(NC(=O)Cn3cc(CN4CCCCCC4)nn3)ccc21,-43.1% (active)
3,CC(C)(C)CC(C)(C)Nc1c(-c2ccc(-c3ccccc3)cc2)nc2cnccn12,92.9%
4,C[C@@H](NC(=O)c1ncnc(N)c1Cl)c1ncc(C(=O)Nc2cc(C(F)(F)F)c(Cl)cn2)s1,35.4%
5,Nc1n[nH]c2cccc(C#Cc3cccc(C(=O)Nc4ccc(CN5CCOCC5)c(C(F)(F)F)c4)c3)c12,7.67% (active)
6,COc1cccc(-c2nn(-c3ccccc3)cc2-c2ccnc(NCCCNS(=O)(=O)c3cccc(F)c3)c2)c1,9.51% (active)
7,O=C1CN2CCC1C/C2=C\c1ccnc2c(Cl)cccc12 (centres undefined),91.8%
8,CCCCCN1C=C/C(=C\C(=O)N(C)c2cccc3ccccc23)c2ccccc21,97.1%
9,O=C(O)c1cccc([N+](=O)[O-])c1/C=C/c1ccccc1,97.4%
10,O=[N+]([O-])C1CC2C=CC1C2 (centres undefined),97.6%
11,O=C1/C(=C2\SC(=S)N(C3CC3)C2=O)SC(=S)N1C1CC1,104%
12,O=c1c2ccccc2n(CC(O)CN2CCCC2)c2c(Br)cccc12 (centres undefined),82.3%
13,Cc1ccc(-c2cn3cc([N+](=O)[O-])ccc3n2)cc1,47.7%
14,CCNCCCn1c2c(c3ccc([N+](=O)[O-])cc3c1=O)C(=O)c1cc(OC)cnc1-2,-36% (active)
15,N#CC(C#N)=Cc1cc2ccccc2nc1Oc1ccc(C(F)(F)F)cc1,78.4%
16,CCSC1=NC2C(N(CC)C(=O)N2CC)N1/N=C/C=C/c1ccccc1[N+](=O)[O-] (centres undefined),-49.4% (active)
17,CC1(C)CC(=O)C2=C(C1)N(c1ccc(OC(F)(F)F)cc1)C(N)=C(C#N)C2c1ccc(Br)cc1F (centres undefined),78.5%
18,CCOC(=O)c1c(CN2CCN(C)CC2)nc2ccc(Cl)cc2c1-c1ccccc1,26.5%
19,CC1(C)CCCC2=C1C(=O)N(SC(Cl)(Cl)Cl)C2=O,76.1%
20,C/C(=N\O)c1ccc(NC(=O)CSc2nnc(-c3cc(-c4ccc(S(N)(=O)=O)cc4)nc4ccccc34)n2-c2ccccc2)cc1,24.1%

row,SMILES,growth
1,O=C(CSc1nc2ccccc2[nH]1)Nc1ccc(-c2nc3ccccc3s2)c(Cl)c1,62%
2,COc1cc(/C=C2\CCCC3C2=Nc2ccccc2NC3c2cc(OC)c(OC)c(OC)c2)cc(OC)c1OC (centres undefined),1.55% (active)
3,C=C(C)[C@@H]1CC=C2c3sc(-c4ccc(C)cc4)nc3C[C@@H](C)[C@]2(C)C1,102%
4,N#C/C=C(\c1ccc([N+](=O)[O-])cc1)n1nnc2cc(Cl)c(Cl)cc21,13.3%
5,CC([C@H]1CCC2C3CCC4C[C@@H](N)CC[C@]4(C)C3CC[C@@]21C)N(C)C (some centres undefined),30.6%
6,Cc1ccc2c(-n3nc(C#N)c(C#N)c3N)cc(=O)[nH]c2c1,109%
7,CSc1nc2c(c(=O)[nH]1)C(c1ccc(C)cc1)C=C(C(=O)O)N2 (centres undefined),114%
8,COc1cc2c(cc1OC)[C@H](C(=O)O)[C@@H](c1ccc(OC(C)C)c(OC)c1)N(C)C2=O,94.9%
9,C=C(C)[C@@H]1CC[C@]2(C(N)=O)CC[C@]3(C)[C@H](CC[C@@H]4[C@@]5(C)CC[C@H](OCCC#N)C(C)(C)[C@@H]5CC[C@]43C)[C@@H]12,99.9%
10,CCN(CC)Cc1cc(Nc2cc(C(F)(F)F)c(C#N)c3nc4ccccc4n23)ccc1O,-10.9% (active)
11,CC(C)Cc1ccc(C(C)C(=O)NCc2ccc(Cn3c(=O)sn(-c4ccc(Cl)cc4)c3=O)cc2)cc1 (centres undefined),95.8%
12,Nc1ncnc2[nH]ncc12,3.02% (active)
13,Cn1c(=O)c2c(ncn2CCC(=O)Nc2ccc(F)cc2)n(C)c1=O,94.1%
14,O=C1C(=O)N(CCCCn2cc(-c3ccccc3)nn2)c2ccccc21,118%
15,CC1(c2ccccc2)NC(=O)NC1=O (centres undefined),104%
16,CCOc1ccc([C@@H]2[C@@H](Oc3ccccc3)C(=O)N2c2cc(OC)c(OC)c(OC)c2)cc1,-36% (active)
17,CCN1CCN(c2cc(C(=O)Nc3cccc(Nc4ccc5c(OC)cccc5n4)c3)cc(C(F)(F)F)c2)CC1,62.6%
18,O=c1c2cc(F)ccc2sc2c(NCCCN3CCCC3)nc3ccccc3c12,13.9%
19,CCCC(NC(=O)OCc1ccccc1)C(=O)O (centres undefined),44.9%
